Assay results taken from PubChem BioAssay (NCI).
This is part of a sample that, as a whole, favours compounds with a hit. Of some 83,000 tested, about 20% had one in any assay.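 Compound tested at a single concentration for 48 hours in 96-well plates; a percent growth value below 10 was scored as active.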 Activity calls are given as the source filed them.

How the values were obtained:
Experiment in all cases: NCI-60 one-dose screen, 48 h (100 = growth as untreated, 0 = no growth, -100 = all killed)
Settings in all cases: 10 µM unless noted
HCT-15 colon = tested on: HCT-15 colon
HT29 colon = tested on: HT29 colon
SNB-75 CNS = tested on: SNB-75 CNS
SNB-19 CNS = tested on: SNB-19 CNS
U251 CNS = tested on: U251 CNS
PC-3 prostate = tested on: PC-3 prostate
SK-MEL-5 melanoma = tested on: SK-MEL-5 melanoma
UACC-62 melanoma = tested on: UACC-62 melanoma
LOX IMVI melanoma = tested on: LOX IMVI melanoma
SK-MEL-28 melanoma = tested on: SK-MEL-28 melanoma
SK-MEL-2 melanoma = tested on: SK-MEL-2 melanoma
EKVX NSCLC = tested on: EKVX NSCLC
SN12C renal = tested on: SN12C renal
UO-31 renal = tested on: UO-31 renal
TK-10 renal = tested on: TK-10 renal
ACHN renal = tested on: ACHN renal
CAKI-1 renal = tested on: CAKI-1 renal
A498 renal = tested on: A498 renal
CCRF-CEM leukemia = tested on: CCRF-CEM leukemia
MOLT-4 leukemia = tested on: MOLT-4 leukemia

Measured: growth

Oc1c(I)cc(-c2nc3ccccc3s2)cc1CN(Cc1ccccn1)Cc1ccccn1
active: U251 CNS 8.16% | SK-MEL-5 melanoma -78.3% | LOX IMVI melanoma 3.14% | EKVX NSCLC 8.07% | UO-31 renal -26.6% | ACHN renal 8.93% | CAKI-1 renal 5.39% | CCRF-CEM leukemia 7.86% | MOLT-4 leukemia 0.129%
inactive: HCT-15 colon 22% | HT29 colon 21.3% | SNB-75 CNS 40.1% | SNB-19 CNS 20.9% | PC-3 prostate 28.3% | UACC-62 melanoma 10.5% | SK-MEL-28 melanoma 37.5% | SK-MEL-2 melanoma 14.8% | SN12C renal 17.3% | TK-10 renal 14.5% | A498 renal 18.1%

Fc1ccc(COc2ccc(Nc3ncnc4sc5c(c34)CCCC5)cc2)cc1
inactive: HCT-15 colon 92.6% | HT29 colon 77.8% | SNB-75 CNS 113% | SNB-19 CNS 100% | U251 CNS 90.8% | PC-3 prostate 72.2% | SK-MEL-5 melanoma 95.5% | UACC-62 melanoma 72.1% | LOX IMVI melanoma 99.5% | SK-MEL-28 melanoma 91.5% | SK-MEL-2 melanoma 84.4% | EKVX NSCLC 94.3% | SN12C renal 81.1% | UO-31 renal 78.5% | TK-10 renal 84% | ACHN renal 95.2% | CAKI-1 renal 99.6% | A498 renal 86.2% | CCRF-CEM leukemia 97.6% | MOLT-4 leukemia 87.4%

CCOC(=O)CSc1nc2sc3c(c2c(=O)n1-c1ccc([N+](=O)[O-])cc1)CCCCC3
inactive: HCT-15 colon 85.1% | HT29 colon 78.6% | SNB-75 CNS 11% | SNB-19 CNS 78.8% | U251 CNS 53.5% | PC-3 prostate 73.2% | SK-MEL-5 melanoma 88.7% | UACC-62 melanoma 74.9% | LOX IMVI melanoma 79.6% | SK-MEL-28 melanoma 84.1% | SK-MEL-2 melanoma 90.9% | EKVX NSCLC 82.8% | SN12C renal 84.3% | UO-31 renal 71.4% | TK-10 renal 84.7% | ACHN renal 52.8% | CAKI-1 renal 51.2% | A498 renal 85.3% | CCRF-CEM leukemia 89% | MOLT-4 leukemia 97%

COc1ccc(C2CC(c3ccc(Nc4nc(Nc5ccc(F)cc5)nc(Nc5ccc(F)cc5)n4)cc3)=NN2C(C)=O)cc1 (stereo not given)
inactive: HCT-15 colon 94.4% | HT29 colon 100% | SNB-75 CNS 101% | SNB-19 CNS 85.2% | U251 CNS 84.5% | PC-3 prostate 68.8% | SK-MEL-5 melanoma 71.6% | UACC-62 melanoma 103% | LOX IMVI melanoma 103% | SK-MEL-28 melanoma 110% | SK-MEL-2 melanoma 72% | EKVX NSCLC 94.8% | SN12C renal 116% | UO-31 renal 97.7% | TK-10 renal 104% | ACHN renal 84.5% | CAKI-1 renal 90.6% | A498 renal 85.3% | CCRF-CEM leukemia 23.5% | MOLT-4 leukemia 34.6%

CCCCn1sc(=O)n(Cc2ccc(CNC(=O)OCc3ccc4c(Br)cc(Br)c(O)c4n3)cc2)c1=O
inactive: HT29 colon 96.4% | SNB-75 CNS 14.4% | SNB-19 CNS 37.4% | U251 CNS 11.2% | PC-3 prostate 18.9% | UACC-62 melanoma 37.6% | LOX IMVI melanoma 22.9% | SK-MEL-28 melanoma 67.4% | SK-MEL-2 melanoma 45.6% | EKVX NSCLC 103% | SN12C renal 29.5% | UO-31 renal 42.7% | TK-10 renal 74.8% | ACHN renal 33.6% | CAKI-1 renal 22.4% | CCRF-CEM leukemia 18.1% | MOLT-4 leukemia 14.6%
active: HCT-15 colon 9.07% | SK-MEL-5 melanoma -35.2% | A498 renal -7.85%

Cc1ccc(C)n1/C=C/n1c(C)ccc1C
inactive: HCT-15 colon 106% | HT29 colon 102% | SNB-75 CNS 80.7% | SNB-19 CNS 98.4% | U251 CNS 109% | PC-3 prostate 62.8% | SK-MEL-5 melanoma 98.7% | UACC-62 melanoma 98.8% | LOX IMVI melanoma 105% | SK-MEL-28 melanoma 125% | SK-MEL-2 melanoma 109% | EKVX NSCLC 85.9% | SN12C renal 118% | UO-31 renal 93.6% | TK-10 renal 93.5% | ACHN renal 112% | CAKI-1 renal 69.5% | A498 renal 85.8% | CCRF-CEM leukemia 88.4% | MOLT-4 leukemia 117%

COc1ccc(NC(=O)c2sc3nc4c(cc3c2N)CCCC4)cc1
inactive: HCT-15 colon 28.6% | SNB-75 CNS 17.3% | SNB-19 CNS 34.7% | U251 CNS 22.6% | PC-3 prostate 26.9% | UACC-62 melanoma 43% | LOX IMVI melanoma 35.8% | SK-MEL-28 melanoma 62.3% | SK-MEL-2 melanoma 34.9% | EKVX NSCLC 44.3% | SN12C renal 60.8% | UO-31 renal 48% | TK-10 renal 38.8% | ACHN renal 49.3% | CAKI-1 renal 38.5% | MOLT-4 leukemia 21.5%
active: HT29 colon 0.414% | SK-MEL-5 melanoma 5.04% | A498 renal 5.75% | CCRF-CEM leukemia 9.46%

COc1cc(-c2nc(SCCC(C)C)nc(N3CCOCC3)c2C#N)cc(OC)c1OC
active: U251 CNS 5.83%
inactive: HCT-15 colon 68.3% | HT29 colon 19.2% | SNB-75 CNS 53.4% | SNB-19 CNS 65.8% | PC-3 prostate 62.3% | SK-MEL-5 melanoma 102% | UACC-62 melanoma 91.4% | LOX IMVI melanoma 83.2% | SK-MEL-28 melanoma 108% | SK-MEL-2 melanoma 116% | EKVX NSCLC 100% | SN12C renal 54.9% | UO-31 renal 73.9% | TK-10 renal 46.5% | ACHN renal 101% | CAKI-1 renal 76.2% | A498 renal 108% | CCRF-CEM leukemia 78.8% | MOLT-4 leukemia 89.2%
